Source: PubChem BioAssay AID2551 (National Center for Advancing Translational Sciences (NCATS), 2010)
The campaign covered roughly 310,000 compounds. About 17,000 (5.5%) were called active. Entries that show only a call come without a potency. Roughly 11% stayed inconclusive and do not appear here. Calls follow the shape of the dose curve; as a rule, active = well fitted inhibition curve with a large enough effect; inconclusive = small, poorly fitted or top-dose-only effect, or effect the other way; inactive = no such curve, though single readings can be large or run the other way. This excerpt belongs to a sample that is enriched for actives.

Biological target: Nuclear receptor ROR-gamma (Mus musculus) (UniProt P51450)
Sequence (P51450 whole entry, looked up): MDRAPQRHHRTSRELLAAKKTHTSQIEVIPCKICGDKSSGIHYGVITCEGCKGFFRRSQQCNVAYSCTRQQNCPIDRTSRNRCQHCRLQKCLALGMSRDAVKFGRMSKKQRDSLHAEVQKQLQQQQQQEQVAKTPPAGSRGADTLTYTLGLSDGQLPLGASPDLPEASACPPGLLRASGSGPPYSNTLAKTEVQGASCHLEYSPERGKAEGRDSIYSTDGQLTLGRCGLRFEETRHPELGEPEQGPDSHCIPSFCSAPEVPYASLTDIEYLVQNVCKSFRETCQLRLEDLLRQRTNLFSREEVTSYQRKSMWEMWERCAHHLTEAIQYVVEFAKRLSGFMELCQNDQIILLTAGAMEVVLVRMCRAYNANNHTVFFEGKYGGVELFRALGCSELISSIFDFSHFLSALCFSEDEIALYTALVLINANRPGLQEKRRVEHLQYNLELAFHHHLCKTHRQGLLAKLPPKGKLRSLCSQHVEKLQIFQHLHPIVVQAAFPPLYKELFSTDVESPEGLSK
Assay: qHTS for inhibitors of ROR gamma transcriptional activity; also: nearly all actives have a fitted effect of over 60% in size
Conditions: Drosophila S2 Gal4-RORgamma UAS-luciferase reporter, 20 h; series mostly up to 53.6 µM
Procedure, shortened: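 In this cell-based reporter format, copper sulfate (700 uM final) drives Gal4–ROR gamma fusion expression from a metallothionein promoter in Drosophila Schneider cells; compounds preincubated 1 hr, reporter read after 20 hr at ambient temperature.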
Potency is read from the fitted curve at half-maximal effect.

Row | Compound | Potency
1 | COCc1c(C(=O)N/N=C(\C)c2ccncc2)nnn1-c1nonc1N | inactive
2 | CCOC(=O)c1ccc(NC(=S)Nc2cc(C)cc(C)n2)cc1 | 2 µM (active)
3 | COc1ccc(/C=N/NC(=O)c2ccc3c(c2)OCCO3)c(OC)c1 | inactive
4 | O=C1c2ccccc2NC(c2ccc(-c3cccc(Cl)c3)o2)N1O (configuration not stated) | 11.2 µM (active)
5 | Cc1ccc(N2CCN(c3ccc([N+](=O)[O-])cn3)CC2)c(C)c1 | inactive
6 | O=C(CCc1ccccc1F)N1CCN(c2ccccc2)CC1 | inactive
7 | CCOc1ccc2nc(Nc3nc4ccc(NC(C)=O)cc4s3)sc2c1 | 3.16 µM (active)
8 | O=C(CCc1ccccc1)Nc1ccnn1C1CCN(Cc2ccc(OCCO)cc2)CC1 | inactive
9 | O=[N+]([O-])c1cc(C(F)(F)F)ccc1NCCc1ccncc1 | inactive
10 | CCn1c(Cc2ccccc2)nnc1SCc1nc2ccccc2c(=O)[nH]1 | inactive
11 | CCOc1ccc2c(c1)c(=O)c(S(=O)(=O)c1ccc(C)cc1)cn2CC | inactive
12 | Cc1nnc(NC(=O)/C=C/c2ccco2)s1 | inactive
13 | Cc1cc(C)n(-c2c(F)c(F)c(COC(=O)c3ccccc3)c(F)c2F)n1 | inactive
14 | CCn1c(O)c(N=NC2=NC(=O)CS2)c2cc(C)ccc21 | 4.47 µM (active)
15 | COc1ccccc1CNc1ncnc2ccc(-c3c(C)noc3C)cc12 | 5.01 µM (active)
16 | CCOC(=O)CNC(=O)CSc1nnc(-c2cccc(OC)c2)n1CC | inactive
17 | C=CCOc1cccc(C2NC(=O)c3ccccc3O2)c1 (configuration not stated) | inactive
18 | CCc1cccc(OC2OC(CO)C(O)C(O)C2NC(C)=O)c1 (configuration not stated) | inactive
19 | Cc1cccc(NC(=O)CSCC(=O)Nc2nnc(C3CC3)s2)c1 | inactive
20 | COc1ccc2c(c1)OC(O)(C(F)(F)C(F)F)CC2=O (configuration not stated) | 12.6 µM (active)
21 | Cc1cc(C)n(-c2cc(Oc3ccccc3)ncn2)n1 | inactive
22 | COc1ccccc1N(C)C(=O)c1cc(S(=O)(=O)N2CCc3ccccc32)cn1C | inactive
23 | COc1cc(OC)cc(C(=O)NCCSCc2ccc(Cl)cc2)c1 | inactive

Row | Compound | Potency
24 | O=C(Cc1ccc(Br)cc1)N1CCN(c2ccccn2)CC1 | inactive
25 | COc1cc(NC(=O)C2=C(C)OCCS2)c(Cl)cc1C(=O)NCCN1CCN(C)CC1 | inactive
26 | O=C(NCC(=O)N1CCN(c2ccccc2F)CC1)c1cccs1 | inactive
27 | CCc1ccc(N(CC(=O)Nc2sc3c(c2C(=O)OC)CCCC3)S(C)(=O)=O)cc1 | inactive
28 | Cc1[nH]n(-c2cccc(Cl)c2)c(=O)c1-c1ccc(Cl)cc1 | inactive
29 | CC/C(=N\NC(=S)NC(C)C)c1ccc(OC(F)F)cc1 | 0.562 µM (active)
30 | Cc1occc(=O)c1OCc1ccc(F)cc1 | inactive
31 | O=Cc1c(NCCCN2CCCC2=O)c2ccccc2[nH]c1=O | inactive
32 | CC(=O)N1CCc2cc(S(=O)(=O)NC3CCCCC3)ccc21 | inactive
33 | NC(=O)c1c(Nc2nc3c(F)cccc3s2)sc2c1CCCC2 | 12.6 µM (active)
34 | CCCC(=O)NC(C)C(c1cccs1)N1CCN(c2ccccc2)CC1 (configuration not stated) | inactive
35 | O=C(N=C1SC2CS(=O)(=O)CC2N1c1cc(Cl)ccc1Cl)C1CC1 (configuration not stated) | inactive
36 | CCCOc1ccc(Cc2c(O)nc(SC)[nH]c2=O)cc1C | inactive
37 | Nc1nc(C23CC4CC(CC(C4)C2)C3)cs1 | inactive
38 | CCn1c(SCC(=O)NC2CC2)nnc1-c1ccccn1 | inactive
39 | O=C(c1c(F)cccc1F)N1CCN(c2ncc(Br)cn2)CC1 | inactive
40 | COc1cc(NC(=S)NCCSc2ccc(C)cc2)cc(OC)c1 | 7.08 µM (active)
41 | COc1cccc(/C=N/NC(=O)c2cccc([N+](=O)[O-])c2)c1OS(=O)(=O)c1ccc(C)cc1 | inactive
42 | Cc1ccc(OCC(=O)Nc2ccc(C(=O)O)cc2NC(=O)COc2ccc(C)c(C)c2)cc1C | inactive
43 | O=C(N/N=C/C=C/c1ccccc1)C1CC1(c1ccccc1)c1ccccc1 (configuration not stated) | 8.91 µM (active)
44 | COc1cccc(N(CC(=O)NCc2ccccc2)C(=O)CCC(=O)Nc2nccs2)c1 | inactive
45 | COc1cccc(-n2c(=S)[nH]c3c(oc4ccccc43)c2=O)c1 | 7.08 µM (active)
46 | OCCN1CCN(c2nnc(-c3ccccc3)c3ccccc23)CC1 | inactive

Row | Compound | Potency
47 | CC(=O)c1ccc2c(ccc3ccccc32)c1 | inactive
48 | CN(C)S(=O)(=O)c1cc(NC(=O)CN2C(=O)NC3(CCCc4ccccc43)C2=O)ccc1Cl (configuration not stated) | inactive
49 | Cc1ccc(SCCSc2ncccn2)cc1 | inactive
50 | O=C(Nc1nncs1)c1cccc(S(=O)(=O)N2CCCCC2)c1 | inactive
51 | Cc1nc(-c2ccccc2)sc1-c1nnc(C2CC2)o1 | inactive
52 | Cc1c2cnn(CC(=O)NCCCN3CC(C)CC(C)C3)c(=O)c2c(C)n1Cc1ccc(Cl)cc1 (configuration not stated) | inactive
53 | Cn1c(C(=O)N2CCCC(C(=O)NCc3ccccc3)C2)cc2sccc21 (configuration not stated) | inactive
54 | COc1cccc(C(C(=O)NC2CCCC2)N(C(=O)c2ccco2)c2cccc(C(C)=O)c2)c1OC (configuration not stated) | inactive
55 | CCC(C)C(NC(=O)C1CCC(=O)N1C(=O)OCc1ccccc1)C(=O)NC(C(=O)N1CCCC1C(N)=O)C(C)CC (configuration not stated) | inactive
56 | Cc1ccc(-c2csc(NC3OC(=O)c4ccccc43)n2)cc1 (configuration not stated) | inactive
57 | COc1cc(/C=N/O)cc(Br)c1OS(=O)(=O)c1ccc(C)cc1 | 14.1 µM (active)
58 | Cc1cccc(OCC(=O)NCCNC(=O)c2cccnc2)c1 | inactive
59 | O=C(COc1ccc(Cl)cc1)Nc1ccccc1CO | inactive
60 | CCCCN1C(=O)/C(=C2/Sc3ccc(Cl)cc3N2CC)SC1=S | inactive
61 | N#Cc1ccc(/C=C2\CCn3c2nc2cc(C(=O)O)ccc2c3=O)cc1 | inactive
62 | C=CCn1c(=S)sc2c(=O)[nH]c(C)nc21 | inactive
63 | COc1cc(NC(=S)NCc2ccco2)c(OC)cc1Cl | 7.08 µM (active)
64 | CCCCCOC(=O)NCCOC(=O)Nc1ccc(C(=O)OCC)cc1 | inactive
65 | CC1C(=O)C(C)C(c2ccc(O)cc2)NC1c1ccc(O)cc1 (configuration not stated) | inactive
66 | COc1cccc(NC(=S)N(CCc2c(C)[nH]c3ccccc23)Cc2ccco2)c1 | 11.2 µM (active)
67 | COCCCNC(=O)C1CC(=O)N(CCc2ccc(F)cc2)C1 (configuration not stated) | inactive
68 | O=C(c1ccc(Br)o1)N1CCN(CCOc2ccccc2)CC1 | inactive
69 | Cc1ccc(C(C[N+](=O)[O-])c2c(C)cc3ccccn23)cc1 (configuration not stated) | 22.4 µM (active)

Row | Compound | Potency
70 | Cc1ccc(S(=O)(=O)NC(=O)c2cccc(C)c2)cc1 | inactive
71 | Cc1c(NC(=O)CSc2cccc3cccnc23)c(=O)n(-c2ccccc2)n1C | 7.94 µM (active)
72 | COc1ccc(CN2C(=O)C(C)S/C2=N/N=C/c2ccco2)cc1 (configuration not stated) | inactive
73 | O=C(CCN1CCN(c2ccccc2)CC1)NNC(=S)Nc1ccccc1 | 10 µM (active)
74 | CCCCNC(=O)C1CCC(=O)N1CCc1ccccc1 (configuration not stated) | inactive
75 | COCCCN1C(=O)c2ccc(C(=O)OCC(=O)NCc3ccccc3OC)cc2C1=O | inactive
76 | COc1ccc(-c2cc(C(F)(F)F)nc(SCC(=O)Nc3ccc4c(c3)OCO4)n2)cc1OC | inactive
77 | C/C(=N\NC(=O)c1ccccc1F)c1ccccn1 | 0.631 µM (active)
78 | O=C(Nc1ccccc1)/C(=C/c1ccc([N+](=O)[O-])cc1)NC(=O)c1ccccc1 | inactive
79 | CN(C)CCCNC(=S)NCc1ccc(Cl)cc1 | inactive
80 | COc1ccc(Cl)cc1C(=O)NNC(=S)NC1CCCC1 | 11.2 µM (active)
81 | COc1ccc(CCNC(=O)CN2C(=O)CCSc3ccccc32)c(OC)c1 | inactive
82 | COc1ccc(Cl)cc1CSc1ncn[nH]1 | inactive
83 | COc1ccc(-c2cc(C(F)(F)F)nc(S(C)(=O)=O)n2)cc1OC | 1.78 µM (active)
84 | O=c1[nH]c(CN2CCOCC2)nc2cc(Cl)ccc12 | inactive
85 | COc1cc(CN2CCC(n3nccc3NC(=O)CCCc3ccccc3)CC2)ccc1O | inactive
86 | Cc1ccc(C(=O)CCC(=O)N(C)CC(=O)Nc2c(Cl)cccc2Cl)cc1 | inactive
87 | Cc1c(CC(=O)NCC(=O)NCC(=O)O)c(=O)oc2cc3oc4c(c3cc12)CCCC4 | inactive
88 | COc1ccc(S(=O)(=O)/N=C2\C=C(NS(=O)(=O)c3ccccc3)C(=O)c3ccccc32)cc1 | inactive
89 | Cc1ccccc1OCC(=O)Nc1ccc(S(=O)(=O)N2CCOCC2)cc1 | inactive
90 | COC(=O)c1cn(C(=O)c2ccc(Cl)cc2)c2ccccc12 | inactive
91 | CCOC(=O)C1=C(c2ccc(OC)cc2)C(=O)c2ccccc2C1=O | 6.31 µM (active)
92 | O=S1(=O)N=C(N(CCO)/N=C/c2ccccc2F)c2ccccc21 | inactive

Row | Compound | Potency
93 | CC1CN(C(=O)CCC(=O)NC2CCN(Cc3ccccc3)CC2)c2ccccc2O1 (configuration not stated) | inactive
94 | Cc1ccc(/C=C/C(=O)Nc2ccc([N+](=O)[O-])c(NC(=O)/C=C/c3ccc(C)o3)c2)o1 | inactive
95 | CC(=O)NN1C(=O)c2ccccc2NC1c1ccccc1 (configuration not stated) | inactive
96 | O=C(O)Cc1ccc(NC(=O)c2cccs2)cc1 | inactive
97 | COc1ccc(/C=C2/S/C(=N/N=C3\CC4CCC3(C)C4(C)C)NC2=O)cc1 (configuration not stated) | 10 µM (active)
98 | Cc1ccc(C2C3=C(Nc4[nH]n(-c5ccccc5)c(=O)c42)c2ccccc2C3=O)cc1 (configuration not stated) | inactive
99 | CC1CCCN(CC(=O)Nc2cc(Cl)ccc2Oc2ccccc2)C1 (configuration not stated) | inactive
100 | CC(=O)c1nc2ccccc2n1Cc1ccccc1 | inactive
101 | O=C(NCCc1c[nH]c2ccccc12)c1cccc(Br)c1 | inactive
102 | COC(=O)C1=C(C)N(C)C(=S)NC1c1ccccc1 (configuration not stated) | inactive
103 | CCOC(=O)C1=C(c2ccccc2)NC(=S)NC1c1ccc(Cl)cc1 (configuration not stated) | 7.94 µM (active)
104 | O=C(CSc1ccc(-c2ccco2)nn1)Nc1cccc(F)c1 | inactive
105 | Cc1cccc(-c2nc3ccccc3c(=O)n2NC(=O)Cc2ccc(Cl)cc2)c1 | inactive
106 | CCCCn1c(SCC(=O)N2CCOCC2)nc2c1c(=O)n(C)c(=O)n2C | inactive
107 | COC(=O)c1ccc(NC(=O)c2cc3c(CO)cnc(C)c3oc2=Nc2cccc(C(N)=O)c2)cc1 | inactive
108 | OC(c1nc2ccc(F)cc2[nH]1)C(O)c1nc2ccc(F)cc2[nH]1 (configuration not stated) | inactive
109 | COc1ccc(N(Cc2ccc(N(C)C)cc2)C(=O)c2ccc(S(C)(=O)=O)cc2)cc1 | inactive
110 | CC(C(=O)Nc1ccc(O)c(C(=O)O)c1)N1C(=O)/C(=C/c2cccs2)SC1=S (configuration not stated) | inactive
111 | CCn1c(-c2ccncc2)n[nH]c1=S | 5.01 µM (active)
112 | Cc1ccc2c(c1)N(CC(=O)N1CCCC(C)C1)C(=O)CO2 (configuration not stated) | inactive
